Hits are enriched below; roughly 10% of the tested compounds scored in any of these assays.
Luciferase inh: blocks purified firefly luciferase enzyme activity; actives 2.5% (n = 76,000); Potency, µM (top dose mostly 115 µM), usual class: inhibitors; P08659; AID 1347043; purified P. pyralis luciferase, luminescence, biochemical; further: nearly all actives have a fitted effect of over 65% in size
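Luminescence read by CCD imaging after purified firefly luciferase (10nM final) was added to substrate buffer holding 10uM D-luciferin and 10uM ATP, pH 7.5, pre-dosed with compound.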
NPR1 antag: antagonists of human natriuretic peptide receptor Npr1. AID 1347048. Potency, µM (series often up to 46.3 µM), for the others: top-dose activity change, negative = inhibition, usual class: inhibitors. HEK293 hNpr1 GloSensor cGMP, ANP-stimulated luminescence. P16066. actives 1.6% (n = 76,000); calls by dose curve; further: nearly all actives have a fitted effect of over 60% in size
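HEK293 cells stably expressing human Npr1 and cGMP GloSensor pGS-40F, loaded 2 h with 2% GloSensor reagent, given compound 30 min at room temperature. Luminescence read before and 20 min after 0.1 nM hNppA.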
GPT2 inhibitor: GPT2 alanine aminotransferase inhibition. Recombinant GPT2, coupled pyruvate oxidase/HRP Amplex Red fluorescence. Potency, µM (titrated, usually from 57.7 µM), for the others: at the top dose activity change, negative = inhibition, usual class: inhibitors. actives 0.25% (n = 100,000); further: nearly all actives have a fitted effect of over 60% in size
Target sequence (Q8TD30 whole entry, looked up): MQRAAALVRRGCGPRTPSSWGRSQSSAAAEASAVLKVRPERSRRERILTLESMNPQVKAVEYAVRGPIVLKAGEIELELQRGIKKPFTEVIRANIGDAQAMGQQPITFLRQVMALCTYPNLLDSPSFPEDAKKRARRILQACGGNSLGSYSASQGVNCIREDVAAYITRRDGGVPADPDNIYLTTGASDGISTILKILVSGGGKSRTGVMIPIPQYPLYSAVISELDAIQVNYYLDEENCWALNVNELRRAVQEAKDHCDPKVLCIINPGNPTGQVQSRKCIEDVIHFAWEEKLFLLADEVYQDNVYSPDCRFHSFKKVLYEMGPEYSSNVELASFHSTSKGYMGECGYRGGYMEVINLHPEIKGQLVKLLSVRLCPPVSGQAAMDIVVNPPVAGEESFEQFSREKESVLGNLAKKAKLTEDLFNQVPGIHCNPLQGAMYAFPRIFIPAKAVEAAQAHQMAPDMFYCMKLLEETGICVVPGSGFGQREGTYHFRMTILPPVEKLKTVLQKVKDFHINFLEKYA
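Fluorescence of coupled pyruvate oxidase/HRP/Amplex Red system (50uM Amplex, 30 min, dark) reports pyruvate formed by GPT2. Enzyme reaction: 10ng/uL GPT2, 2mM L-alanine, 250uM a-KG, 30 min room temperature, pH 7.5; 50uM AOA control.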
HEK293 tox: HEK 293 cell cytotoxicity | Potency, µM (top dose mostly 115 µM), without a hit: top-dose activity change, negative = cytotoxicity, actives largely listed as inhibitors | actives 6.6% (n = 94,000) | HEK 293 viability, ATP luminescence (CellTiter-Glo), 48-72 h; further: nearly all actives have a fitted effect of over 60% in size
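HEK 293 cells seeded at 250 cells/well were exposed to compound for 48 or 72 hr at 37 degree Celsius. Viability taken as ATP content by CellTiter-Glo luminescence.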
NIH3T3 tox: kills NIH 3T3 cells | NIH 3T3 viability, CellTiter-Glo ATP luminescence, 48-72 h | Potency, µM (doses to about 96.7 µM), inactives show at the highest dose activity change, negative = cytotoxicity, usual class: inhibitors | actives 4.3% (n = 94,000) | AID 1345082; further: nearly all actives have a fitted effect of over 55% in size
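Viability of NIH 3T3 cells after 48 or 72 hr compound treatment at 37 °C was assessed by CellTiter-Glo, with luminescence imaged following a 10 min room-temperature step.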
The depositor's hits bear a star; i = inactive; ? = inconclusive; · = not tested or not shown; ! = a repeat was not active; [ ] = dose if it differs, or a comment. Unless noted, the call rests on the fitted dose curve; in most records, active means well fitted curve in the direction sought with a large enough effect; inconclusive means small, poorly fitted or top-dose-only effect, or another doubt; inactive means no such curve, though single readings can be large; an effect the other way counts as inactive or inconclusive. On the % scale 0 is the no-effect control and ±100 the full control effect; potency means the concentration at half of the fitted maximal effect.

SMILES	Luciferase inh	NPR1 antag	GPT2 inhibitor	HEK293 tox	NIH3T3 tox
CN1CCN(CC(C)(CN)c2ccccn2)CC1 (centres undefined)	·	·	-9%[88.5 µM]	i	i
CC(=O)Nc1ccc(CN2CCC(N3Cc4ccccc4C3=O)CC2)cc1	·	·	i	3%	2%
COc1cccc(NCc2nnc(C(=O)N3CCC[C@@H]3c3ccc(Br)cc3)n2Cc2ccccc2)c1	i	-22%	-2%	?	?
CC(C)c1csc(CN2CC[C@@H](c3ccc4c(c3)OCO4)[C@H](O)C2)n1	i	?	i[11.5 µM]	22µM*	?
O=C(Nc1ccc2c(c1)C(=O)N1CCC[C@H]1C(=O)N2)c1cc(-c2ccccc2)n[nH]1	i	2%	4%	-6%	?
O=C(Cc1ccc2c(c1)OCO2)N(Cc1ccncc1)Cc1cccc(OCCc2ccc(F)cc2)c1	i	?	i	40µM*	35µM*
CN1CCC(NC[C@H]2O[C@@H]3C[C@@H](CC(=O)N4CCOCC4)O[C@@H]3[C@@H]2O)CC1	i	1%[70.6 µM]	-6%[88.5 µM]	-4%[172 µM]	-4%[174 µM]
Cc1cccc(CN2CCCC(O)(CN3CCNC(=O)C3(C)C)C2=O)c1 (centres undefined)	i	4%	i	-7%	-2%
Cc1ccc(-c2cc(C(=O)NCCc3ccc(F)cc3)c3cnn(C)c3n2)c(C)c1	·	·	i	40µM*	?
N=c1nc(N2CCCCC2)cc(N)n1O	·	·	-11%	·	·
Cc1cccc(C(=O)NC2CCN(c3cc(-c4ccccc4)[nH]n3)C2)c1 (centres undefined)	i	-10%	-11%	-22%	-20%
CC(C)C(=O)N1CCCC2(Cc3ccccc3CN2[S+](=O)([O-])c2ccccc2)C1 (centres undefined)	·	·	i	-11%	i
COCCNc1ncccc1-c1noc([C@@H]2CCCN2Cc2cccc(C#N)c2)n1	i	-2%[70.6 µM]	-5%[88.5 µM]	71µM*	?
Cc1ccc(NC(=O)c2cc(-c3ccc[nH]3)n[nH]2)cc1F	8.9µM*	5%	i	?	?
O=C(NCc1ccccn1)C1CCN(C(=O)c2ncn3c2COC(c2ccc(Cl)cc2)C3)CC1 (centres undefined)	32µM*	1%	-10%	-10%	4%
COc1ccc(CN2Cc3cc(NC(=O)c4ccccc4OC)ccc3OCC2=O)c(OC)c1	i	-15%	i	40µM*	25µM*
c1cc(N2CCCCC2)ccc1-c1n[nH]c(C2CCOC2)n1 (centres undefined)	6.3µM*	-29%	i	-11%	?
O=[S+]([O-])(NC1CCN(c2nccc(Nc3ccccc3F)n2)CC1)c1cccs1	·	·	-2%	45µM*	45µM*
COc1ccc(-c2ccnc(-c3nnc(C)n3C(C)C)c2)cc1OC	i	2%[70.6 µM]	4%[88.5 µM]	-11%[172 µM]	100µM*
Cn1nc(-c2ccncc2)cc1NC(=O)Cc1ccccc1	·	·	i	0%[172 µM]	?
CCC(CC)C(=O)N1CCC(Oc2nccnc2N(C)C)C1 (centres undefined)	35µM*	2%	i	?	0%
CCC(=O)C(=O)NCc1cc2c(nc1OC)CN(CCc1ccccn1)C2=O	i	0%	-1%[11.5 µM]	i	4%
CC1=C[C@@H](CNCc2cccnc2)[C@H](C(C)C)C[C@H]1Cc1nnc(-c2ccccc2F)o1	i	-10%[70.6 µM]	-8%[88.5 µM]	?	-25%[138 µM]
Cc1c(CN(C)Cc2cccc(C(=O)Nc3ccc(C#N)cc3)c2)cnn1C	i	-12%	i	50µM*	-29%
C1=C(c2cc(-c3cccc4cn[nH]c34)cn3cncc23)CCOC1	i	-22%[70.6 µM]	-1%[88.5 µM]	?	?
SMILES	Luciferase inh	NPR1 antag	GPT2 inhibitor	HEK293 tox	NIH3T3 tox
CC1=C[C@@H](CNS(=O)(=O)c2ccccc2)[C@H](C(C)C)C[C@H]1Cc1nc2ccncc2[nH]1	i	-23%[70.6 µM]	2%[88.5 µM]	71µM*	79µM*
CCCNc1cc(N2CCC(CCC(=O)N3CCN(c4cccc(C)c4)CC3)CC2)ncn1	?	?	i	20µM*	?
CCCNC(=O)C1(CCO)CCN(c2ncccn2)C1 (centres undefined)	i	3%	i	-4%	-4%
COc1ccccc1N1CCN(C[C@@H]2C=C(C)[C@H](Cc3nnc(-c4cncn4C)o3)C[C@H]2C(C)C)CC1	i	-14%	i	13µM*	35µM*
Cc1ccc(-c2noc([C@@H]3CCCN3C(=O)c3ccc(C(C)C)cc3)n2)cc1	?	4%	i	?	?
C=CCNC(=O)[C@@H]1Cc2cn(Cc3ccncc3)c3cccc(c23)[C@H](CC(C)C)N1	i	-26%[70.6 µM]	?	35µM*	?
CCNC(=O)O[C@@H]1CO[C@H]2[C@@H]1OC[C@@H]2NCC1CCCCC1	i	3%[70.6 µM]	i	i	0%[174 µM]
COc1ccc(C(=O)Nc2ccc([C@@H](O)[C@H]3COCC(=O)N3CC3CCCCC3)cc2)cc1	i	-19%	1%	35µM*	?
Cn1nc2n(c1=O)CCN(S(=O)(=O)c1ccc3c(c1)CCCC3)CC2	i	0%	-9%	-10%	-4%
CC(=O)N1CC[C@H](c2nc3ccc(C(F)(F)F)cc3[nH]2)C1	i	3%[70.6 µM]	-11%[88.5 µM]	-9%[172 µM]	?
CC(=O)Nc1ccc(C(=O)NC[C@@H]2C=C(C)[C@H](CC(=O)NC3CCCC3)C[C@H]2C(C)C)cc1	i	-1%	3%	?	?
CCc1ccc(NC(=O)Cn2c(N(C)Cc3ccccc3)nc(C)cc2=O)cc1	i	?	i	35µM*	?
Cc1ncoc1C(=O)NCc1cc(Cl)cc2c(C)c(-c3ccccc3)[nH]c12	?	2.8µM*	i[11.5 µM]	?	?
c1ccc(CN2CCC[C@H]2c2nc(-c3ccnc(N4CCOCC4)c3)no2)nc1	i	-6%[70.6 µM]	i	?	35µM*
O=C(Nc1ccccc1)[C@@H]1C[C@@H](c2cccc(C(F)(F)F)c2)N(CC2CCOCC2)C1	i	?	?	56µM*	?
COc1ccc(OC)c(NC(=O)Cn2c(=O)n(-c3cccc(C)c3)c(=O)c3c2cc(C)n3C)c1	i	-8%	i	?	-11%
CC(=O)Nc1cccc(-c2ccc3c(n2)CN(Cc2ccccc2F)C(=O)CO3)c1	i	-12%[70.6 µM]	2%[88.5 µM]	?	?
N[C@H]1CCN2C(=O)c3cc(-c4ccc(Cl)cc4)ccc3NC(=O)[C@@H]2C1	i	0%[70.6 µM]	i	40µM*	32µM*
Cc1ccccc1S(=O)(=O)N1C[C@@H](Oc2cccnc2)C[C@H]1C(=O)NC1CC1	i	4%	i	4%	2%
CN(Cc1cccnc1)c1nc2c(c(=O)[nH]1)CCN(Cc1cccc(Cl)c1F)CC2	i	-12%	-10%	25µM*	?

Source: PubChem (National Center for Advancing Translational Sciences (NCATS))
